# According to PubChem BioAssay:
# Several values for one entry are separate records, joined by “and”; a condition that tells them apart may be missing. Identical values can stand only once. Activity calls are given as the source filed them.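 Rule for the calls, unless noted: active = compounds whose cell count with miR-34 switched on is under 0.7 times the count with it off; inactive = the rest.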
# Columns and labels:
# [1] = compounds altering viability of human ES cells (AID 493140; call rule not given here;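 note: cells exposed to compounds for four days before counting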); conditions: human embryonic stem cell survival screen; stronger effect = higher value
# [2] = Wnt pathway potentiators raising nuclear beta-catenin – imaging, WNT3A-conditioned medium, mouse C2C12, NPC library, primary screen (AID 1117326; in the data active = nuclear beta-catenin stimulation mostly above about 4.2%, no sharp cut-off; inactive = mostly below about 10%); conditions: stronger effect = higher value
# [3] = stimulators of insulin release from INS-1E, primary screen, cell-based, 5 mM glucose, NPC library (AID 1117329;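 active = compound raises insulin release from rat beta cells at 5 mM glucose, no numeric limit stated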); conditions: rat INS-1E insulin secretion, at 10 µM, stronger effect = higher value
# [4] = growth inhibition of GSK3B-pretreated HCT116 cells – cell-based, CellTiter-Glo, 0.2 to 20 µM (AID 1117336;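 active = compounds lowering colon cancer cell viability after pretreatment blocking the GSK3B kinase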); conditions: HCT116 viability after GSK3B inhibitor, at 20 µM, stronger effect = higher value
# [5] = inhibition of endothelial tube formation, primary screen, imaging, VEGF stimulated, CD31 staining, tube area, NPC library (AID 1117340;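 active = compound that reduces growth-factor-driven endothelial tube area in a mixed cell culture, no cutoff stated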); conditions: VEGF-stimulated ADSC/ECFC co-culture, at 10 µM, stronger effect = higher value
# [6] = GLP1 release stimulators, primary, NCI-H716, NPC library (AID 1117341;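 active = compound raises GLP1 secretion from the human gut endocrine cells, with no numeric limit stated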); conditions: NCI-H716 cells, at 10 µM, stronger effect = higher value
# [7] = HCT116 colon cancer cell growth inhibition, primary screen, CellTiter-Glo luminescence, NPC library (AID 1117342;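 active = compounds that lower survival of HCT116 colon cancer cells in the luminescence readout, no numeric limit stated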); conditions: at 20 µM (top of the series)
# [8] = reduced SW480 viability measured with CellTiter-Glo, NPC library, primary (AID 1117343;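 active = compounds that lower viability of the colon cancer cells in the luminescence readout, with no numeric limit stated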); conditions: CellTiter-Glo luminescence; at 20 µM (top of the series) unless noted
# [9] = NPC library primary testing for decreased DLD-1 cell viability via CellTiter-Glo (AID 1117346;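 active = compounds that lower survival of DLD-1 colon cancer cells in the luminescence readout, no cutoff given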); conditions: DLD-1 viability, CellTiter-Glo luminescence; at 20 µM (top of the series)
# [10] = EMT-state selective cytotoxicity in co-culture – imaging, PC-3E GFP, TEM4-18 mCherry, primary screen (AID 1345086;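 active = compounds killing one labelled cell type while sparing the other, by normalised counts and ratio limits, not self-fluorescent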;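 for all read-outs here: cells exposed to compound for 72 h before imaging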;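 for red/green cell ratio (normalised): normalised mesenchymal count divided by normalised epithelial count so high means epithelial killing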); conditions: PC-3E GFP / TEM4-18 mCherry co-culture, imaging cell counts, at 1 µM; for red/green cell ratio (normalised): actives lie on both sides, counts scaled to control wells, 1 = unselective
# [11] = viability loss with induced miR-34 in A549 – imaging, A549 dox-inducible miR-34, nuclei and caspase counts, primary screen (AID 1347080); conditions: A549 miR-34 inducible, Hoechst nuclei count, 48 h
# [12] = MELAS cybrid and Rieske KO viability enhancers – cell-based, MELAS cybrids, Rieske KO mouse fibroblasts, CellTiter-Glo, primary screen (AID 1508586;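 active = mean z-score across replicates of 1.96 or higher in either the MELAS or the Rieske mutant cell line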;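 note: z relative to plate mean and SD of compound and empty wells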); conditions: low glucose
# [13] = target: NAD(+) hydrolase SARM1 (Homo sapiens) (UniProt Q6SZW1); assay: blocking NAD cleavage by SARM1 SAM-TIR – cell lysate, NAD-Glo luminescence (AID 1508614;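 active = compound whose remaining NAD level is above about 45 nM, limit read from the data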;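 note: higher remaining NAD means stronger inhibition of SARM1 NADase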); conditions: SAM-TIR HEK293T lysate NADase, at 1 µM, stronger effect = higher value
# NAD(+) hydrolase SARM1 (Homo sapiens), sequence (Q6SZW1 whole entry, looked up): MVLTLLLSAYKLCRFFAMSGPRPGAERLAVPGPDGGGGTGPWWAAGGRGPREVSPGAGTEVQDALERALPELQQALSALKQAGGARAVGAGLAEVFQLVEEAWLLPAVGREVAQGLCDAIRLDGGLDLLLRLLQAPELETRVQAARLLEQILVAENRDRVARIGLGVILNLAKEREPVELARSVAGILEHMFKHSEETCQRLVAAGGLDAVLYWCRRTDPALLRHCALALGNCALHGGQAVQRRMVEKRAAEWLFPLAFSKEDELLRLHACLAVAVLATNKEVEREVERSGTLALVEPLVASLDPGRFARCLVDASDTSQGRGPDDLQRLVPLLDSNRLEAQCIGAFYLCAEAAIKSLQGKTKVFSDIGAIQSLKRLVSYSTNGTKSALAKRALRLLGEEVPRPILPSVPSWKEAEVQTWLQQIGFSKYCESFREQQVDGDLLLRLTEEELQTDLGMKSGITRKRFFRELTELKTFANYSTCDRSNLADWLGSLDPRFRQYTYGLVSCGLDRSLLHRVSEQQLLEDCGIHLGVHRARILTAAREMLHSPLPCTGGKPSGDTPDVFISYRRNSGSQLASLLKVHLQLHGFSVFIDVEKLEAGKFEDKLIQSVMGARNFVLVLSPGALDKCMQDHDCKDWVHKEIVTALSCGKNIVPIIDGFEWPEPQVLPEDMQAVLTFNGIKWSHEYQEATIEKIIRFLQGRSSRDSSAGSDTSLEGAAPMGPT
# [14] = P. berghei load reduction in hepatocytes – cell-based, HepG2, luciferase luminescence, HepG2 viability, primary screen (AID 624349; in the data active = parasite load remaining mostly below about 12%, no sharp cut-off; inactive = mostly above about 10%;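 note: 100% = mean of DMSO negative control wells on the same plate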); conditions: P. berghei liver stage in HepG2, luciferase luminescence, concentration not given here; parasite load remaining: stronger effect = lower value; viability: measured here: HepG2 viability without parasites
# [15] = measured here: epithelial PC-3E GFP cell survival
# [16] = measured here: mesenchymal TEM4-18 mCherry cell survival
# [17] = stronger effect = lower value, cell number ratio, induced over uninduced
# [18] = measured here: relative caspase fold change +Dox/-Dox
# [19] = measured here: total cells with miR-34 induction, stronger effect = lower value
# [20] = measured here: total cells without miR-34 induction
# [21] = MELAS cybrid survival, CellTiter-Glo 48 h, stronger effect = higher value
# [22] = Rieske KO mouse fibroblast survival, CellTiter-Glo 72 h
compound,measurement,setting,value
N=C(N)N1CCc2ccccc2C1,survival,[1],9.58 (inactive)
same,nuclear beta-catenin stimulation,[2]; at 10 µM,0.5% (inactive)
same,nuclear beta-catenin stimulation,"[2]; stimulation, at 2 µM",0.9%
same,insulin secretion stimulation,[3],1.35% (inactive)
same,viability decrease,[4],12.1% (inactive)
same,tube area decrease,[5],-0.3% (inactive)
same,GLP1 secretion stimulation,[6],3.1% (inactive)
same,inhibition of viability,[7],9.2% (inactive)
same,viability decrease (inhibition),[8],5.1% (inactive)
same,viability decrease (inhibition),[9],0% (inactive)
same,red/green cell ratio (normalised),[10],0.87 (inactive)
same,normalised cell number,[10]; [15],1.22
same,normalised cell number,[10]; [16],1.07
same,fold change,[11]; [17],0.813 (inactive) and 0.913 (inactive) and 0.943 (inactive)
same,fold change,[11]; [18],1.55 and 2.39 and 2.81
same,cell count,[11]; [19],8490 and 11800 and 9640
same,cell count,[11]; [20],10400 and 13000 and 10200
same,z-score,[12]; [21],0.0225 (inactive) and -0.468 (inactive)
same,z-score,[12]; [22],-0.12 and -1.06
same,remaining NAD,[13],10 nM (inactive)
CN1CCC(=C2c3ccccc3CCc3cccnc32)CC1,nuclear beta-catenin stimulation,[2]; at 10 µM,-2.3% (inactive)
same,nuclear beta-catenin stimulation,"[2]; stimulation, at 2 µM",-0.6%
same,insulin secretion stimulation,[3],9.4% (inactive)
same,viability decrease,[4],-3.7% (inactive)
same,tube area decrease,[5],15.1% (inactive)
same,GLP1 secretion stimulation,[6],2.5% (inactive)
same,inhibition of viability,[7],-2.7% (inactive)
same,viability decrease (inhibition),[8],13.6% (inactive)
same,viability decrease (inhibition),[9],-0.2% (inactive)
same,red/green cell ratio (normalised),[10],0.76 (inactive)
same,normalised cell number,[10]; [15],1.26
same,normalised cell number,[10]; [16],0.95
same,fold change,[11]; [17],0.929 (inactive) and 0.835 (inactive)
same,fold change,[11]; [18],0.933 and 0.421 and 1.15
same,cell count,[11]; [19],8510 and 8540 and 7120
same,cell count,[11]; [20],9160 and 9200 and 8530
same,z-score,[12]; [21],-0.226 (inactive) and -0.309 (inactive) and -0.701 (inactive)
same,z-score,[12]; [22],-0.00379 and -0.328 and -0.133
same,remaining NAD,[13],10 nM (inactive)
CN1C(=O)OC(C)(C)C1=O,survival,[1],8.08 (inactive)
same,parasite load remaining,[14],83.9% (inactive) and 86.8% (inactive) and 50.6% (inactive)
same,viability,[14],107% and 78.1% and 129%
same,nuclear beta-catenin stimulation,[2]; at 10 µM,1.4% (inactive)
same,nuclear beta-catenin stimulation,"[2]; stimulation, at 2 µM",-0.1%
same,insulin secretion stimulation,[3],1% (inactive)
same,viability decrease,[4],31.5% (inactive)
same,tube area decrease,[5],13.2% (inactive)
same,GLP1 secretion stimulation,[6],-0.3% (inactive)
same,inhibition of viability,[7],28% (inactive)
same,viability decrease (inhibition),[8],54.4% (active)
same,viability decrease (inhibition),[9],87.4% (active)
same,red/green cell ratio (normalised),[10],0.94 (inactive)
same,normalised cell number,[10]; [15],0.96
same,normalised cell number,[10]; [16],0.9
same,fold change,[11]; [17],0.862 (inactive) and 0.885 (inactive)
same,fold change,[11]; [18],1.14 and 3.65
same,cell count,[11]; [19],9130 and 11500
same,cell count,[11]; [20],10600 and 13000
same,z-score,[12]; [21],0.482 (inactive)
same,z-score,[12]; [22],-0.121
same,remaining NAD,[13],10 nM (inactive)
CNCCc1ccccn1,survival,[1],9.67 (inactive)
same,parasite load remaining,[14],177% (inactive) and 67% (inactive) and 40.9% (inactive)
same,viability,[14],106% and 76.5% and 92.3%
same,nuclear beta-catenin stimulation,[2]; at 10 µM,0.2% (inactive)
same,nuclear beta-catenin stimulation,"[2]; stimulation, at 2 µM",1.8%
same,insulin secretion stimulation,[3],-0.8% (inactive)
same,viability decrease,[4],5.6% (inactive)
same,tube area decrease,[5],-1.2% (inactive)
same,GLP1 secretion stimulation,[6],-0.6% (inactive)
same,inhibition of viability,[7],-13.4% (inactive)
same,viability decrease (inhibition),[8],-3.4% (inactive)
same,viability decrease (inhibition),[9],1.9% (inactive)
same,red/green cell ratio (normalised),[10],1.06 (inactive)
same,normalised cell number,[10]; [15],1.06
same,normalised cell number,[10]; [16],1.12
same,fold change,[11]; [17],0.848 (inactive) and 0.92 (inactive) and 0.919 (inactive)
same,fold change,[11]; [18],1.09 and 0.698 and 1.77
same,cell count,[11]; [19],9020 and 8170 and 11700
same,cell count,[11]; [20],10600 and 8880 and 12700
same,z-score,[12]; [21],-0.325 (inactive) and 0.341 (inactive)
same,z-score,[12]; [22],-0.163 and 0.19
same,remaining NAD,[13],10 nM (inactive)
